From ChEMBL document CHEMBL3988442, “University of Dundee, Small-Polar-MMV Screening Library” (2021)
For some assays here: Measured potencies and affinities stand elsewhere.

How the values were obtained:
Design in all cases: scale not given: direction of the effect not stated beside the values
[1] = biological target: Protein translocase subunit SecA (Escherichia coli (strain K12)) (UniProt P10408); assay: Assay to Identify E. coli SecA ATPase Inhibitors; format: functional; conditions: 30 µM
[2] = biological target: T1, Ubiquitin-activating enzyme e1, putative (Leishmania donovani (strain BPK282A1)) (UniProt E9BSI1); assay: Leishmania donovani Ubiquitin Activating Enzyme (LdE1); format: functional; conditions: 30 µM
T1 sequence (whole entry): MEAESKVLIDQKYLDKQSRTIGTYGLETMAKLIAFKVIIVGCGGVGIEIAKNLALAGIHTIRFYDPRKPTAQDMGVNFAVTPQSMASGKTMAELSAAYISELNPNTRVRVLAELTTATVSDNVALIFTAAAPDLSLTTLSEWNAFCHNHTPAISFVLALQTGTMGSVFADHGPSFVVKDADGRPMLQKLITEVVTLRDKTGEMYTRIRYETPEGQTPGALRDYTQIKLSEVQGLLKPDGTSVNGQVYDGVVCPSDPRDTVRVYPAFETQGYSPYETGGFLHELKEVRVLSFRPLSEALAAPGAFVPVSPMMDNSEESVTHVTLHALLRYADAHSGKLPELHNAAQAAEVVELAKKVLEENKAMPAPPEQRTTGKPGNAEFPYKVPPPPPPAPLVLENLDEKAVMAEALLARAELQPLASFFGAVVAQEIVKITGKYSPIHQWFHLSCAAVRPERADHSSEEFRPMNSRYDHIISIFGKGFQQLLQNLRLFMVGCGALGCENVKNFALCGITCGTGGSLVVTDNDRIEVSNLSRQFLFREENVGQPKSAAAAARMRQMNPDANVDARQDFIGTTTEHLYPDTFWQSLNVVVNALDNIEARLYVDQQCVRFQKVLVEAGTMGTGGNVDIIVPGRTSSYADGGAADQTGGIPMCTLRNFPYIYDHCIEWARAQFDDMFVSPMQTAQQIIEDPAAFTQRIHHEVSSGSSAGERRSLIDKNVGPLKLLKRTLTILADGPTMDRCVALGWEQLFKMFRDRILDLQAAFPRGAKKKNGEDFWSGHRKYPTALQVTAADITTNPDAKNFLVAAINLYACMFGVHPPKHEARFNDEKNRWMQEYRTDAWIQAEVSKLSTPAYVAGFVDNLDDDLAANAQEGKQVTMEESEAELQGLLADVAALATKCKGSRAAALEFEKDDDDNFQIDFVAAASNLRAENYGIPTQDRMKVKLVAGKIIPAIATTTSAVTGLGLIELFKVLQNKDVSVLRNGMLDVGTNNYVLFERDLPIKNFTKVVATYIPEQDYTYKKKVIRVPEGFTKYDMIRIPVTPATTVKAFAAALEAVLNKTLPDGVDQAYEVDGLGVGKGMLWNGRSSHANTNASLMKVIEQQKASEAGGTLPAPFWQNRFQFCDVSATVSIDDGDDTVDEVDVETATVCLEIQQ

[3] = biological target: AMP-activated protein kinase, AMPK (Homo sapiens) (UniProt P54646+O43741+P54619+Q9UGJ0+Q9Y478+Q13131+Q9UGI9); assay: AMP-dependent Kinase enzyme assay. An in vitro enzyme assay that detects ADP turnover that is directly proportional to AMPK activity. This uses naive AMPK that is activated during the assay with MK-8722; format: functional; conditions: 30 µM
[4] = biological target: Sialic acid-binding Ig-like lectin 9 (Homo sapiens) (UniProt Q9Y336); assay: Hs-Siglec9 ALPHAscreen SOP 20170721; conditions: 10 µM
Sequence of Sialic acid-binding Ig-like lectin 9 (Homo sapiens) (Q9Y336 whole entry): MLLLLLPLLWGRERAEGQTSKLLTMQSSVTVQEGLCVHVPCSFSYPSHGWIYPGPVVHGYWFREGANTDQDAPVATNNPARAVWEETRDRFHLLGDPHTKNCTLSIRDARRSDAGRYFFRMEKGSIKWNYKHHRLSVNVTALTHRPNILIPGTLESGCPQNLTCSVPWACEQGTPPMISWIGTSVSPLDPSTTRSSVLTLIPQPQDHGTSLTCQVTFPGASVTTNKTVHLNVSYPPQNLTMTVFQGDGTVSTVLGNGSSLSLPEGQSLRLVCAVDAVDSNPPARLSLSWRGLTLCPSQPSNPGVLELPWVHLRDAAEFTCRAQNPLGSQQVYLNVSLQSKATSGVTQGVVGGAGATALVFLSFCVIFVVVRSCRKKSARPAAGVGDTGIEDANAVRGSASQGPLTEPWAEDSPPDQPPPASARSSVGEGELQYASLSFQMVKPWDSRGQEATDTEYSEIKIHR

Trypanosoma cruzi = assay: Trypanosoma cruzi phosphomannomutase and mannose-1-phosphate guanylyltransferase assay; format: functional; conditions: 10 µM
[5] = biological target: T2, Arginase-2, mitochondrial (Homo sapiens) (UniProt P78540); assay: in vitro enzyme assay to detect the production of urea directly proportional to the activity of Arginase II; format: functional; conditions: 33.3 µM; also: in the data most compounds retested in dose-response had high values
T2 sequence (whole entry): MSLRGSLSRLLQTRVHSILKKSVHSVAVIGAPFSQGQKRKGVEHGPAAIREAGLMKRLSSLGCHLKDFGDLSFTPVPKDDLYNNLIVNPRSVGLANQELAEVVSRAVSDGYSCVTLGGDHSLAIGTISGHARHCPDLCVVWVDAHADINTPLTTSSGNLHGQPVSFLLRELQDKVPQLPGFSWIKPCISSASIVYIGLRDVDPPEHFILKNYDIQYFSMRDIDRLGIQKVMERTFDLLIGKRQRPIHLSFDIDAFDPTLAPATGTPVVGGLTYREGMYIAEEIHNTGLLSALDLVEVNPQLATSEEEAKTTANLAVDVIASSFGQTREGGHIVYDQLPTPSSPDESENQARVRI

[6] = biological target: T3, Proteasome subunit beta (Trypanosoma cruzi) (UniProt O96673); assay: Trypanosoma cruzi proteasome chymotrypsin-like activity (TcProtChymo) assay.; also: in the data most compounds retested in dose-response had high values; format: functional; conditions: 9.37 µM
T3 sequence (whole entry): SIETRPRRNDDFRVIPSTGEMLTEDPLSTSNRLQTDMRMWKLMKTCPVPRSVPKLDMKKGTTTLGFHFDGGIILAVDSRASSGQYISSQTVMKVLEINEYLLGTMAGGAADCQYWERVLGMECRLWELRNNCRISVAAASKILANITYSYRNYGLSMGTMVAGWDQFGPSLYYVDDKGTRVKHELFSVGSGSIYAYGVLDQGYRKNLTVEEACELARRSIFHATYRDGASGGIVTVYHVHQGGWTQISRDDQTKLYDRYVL

Homo sapiens = species: Homo sapiens; assay: To identify inhibition of the IFN signalling (Jak-Stat) pathway via expression of an eGFP reporter gene under the control of an IFN-stimulated response element (ISRE) containing MxA promoter.; format: functional; conditions: 30 µM
[7] = biological target: T4, Tyrosyl-tRNA synthetase, putative (Trypanosoma cruzi (strain CL Brener)) (UniProt Q4DSP6); assay: Trypanosoma cruzi tyrosyl tRNA synthetase (TcYRS) _High Tyrosine SOP; format: functional; conditions: 30 µM; also: in the data most compounds retested in dose-response had high values
T4 sequence (whole entry): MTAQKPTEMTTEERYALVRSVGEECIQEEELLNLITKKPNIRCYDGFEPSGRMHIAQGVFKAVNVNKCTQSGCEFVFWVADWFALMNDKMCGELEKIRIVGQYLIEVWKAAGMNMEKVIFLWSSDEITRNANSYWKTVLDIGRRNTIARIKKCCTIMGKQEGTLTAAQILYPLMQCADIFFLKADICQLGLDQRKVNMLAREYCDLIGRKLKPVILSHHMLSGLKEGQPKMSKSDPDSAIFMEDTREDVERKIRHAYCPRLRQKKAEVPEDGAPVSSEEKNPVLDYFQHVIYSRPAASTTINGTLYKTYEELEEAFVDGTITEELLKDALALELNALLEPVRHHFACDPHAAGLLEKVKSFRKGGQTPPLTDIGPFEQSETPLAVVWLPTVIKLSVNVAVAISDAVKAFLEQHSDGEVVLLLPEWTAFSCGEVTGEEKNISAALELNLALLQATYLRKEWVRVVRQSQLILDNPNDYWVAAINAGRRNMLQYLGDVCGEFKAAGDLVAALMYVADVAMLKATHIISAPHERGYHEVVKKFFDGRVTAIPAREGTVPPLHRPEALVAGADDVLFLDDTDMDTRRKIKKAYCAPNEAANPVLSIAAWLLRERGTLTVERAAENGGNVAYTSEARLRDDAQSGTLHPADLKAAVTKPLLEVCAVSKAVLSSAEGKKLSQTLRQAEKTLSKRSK

[8] = biological target: T4, Tyrosyl-tRNA synthetase, putative (Trypanosoma cruzi (strain CL Brener)); assay: Trypanosoma cruzi tyrosyl tRNA synthetase (TcYRS) SOP; format: functional; conditions: 30 µM
[9] = biological target: Chromo domain-containing protein 1 (Saccharomyces cerevisiae (strain ATCC 204508 / S288c) (Baker's yeast)) (UniProt P32657); assay: ScCHD-1 Enzyme Inhibition Assay; format: functional; conditions: 30 µM; also: in the data most compounds retested in dose-response had high values
Sequence of Chromo domain-containing protein 1 (Saccharomyces cerevisiae (strain ATCC 204508 / S288c) (Baker's yeast)) (P32657 whole entry, the tested form may be a part): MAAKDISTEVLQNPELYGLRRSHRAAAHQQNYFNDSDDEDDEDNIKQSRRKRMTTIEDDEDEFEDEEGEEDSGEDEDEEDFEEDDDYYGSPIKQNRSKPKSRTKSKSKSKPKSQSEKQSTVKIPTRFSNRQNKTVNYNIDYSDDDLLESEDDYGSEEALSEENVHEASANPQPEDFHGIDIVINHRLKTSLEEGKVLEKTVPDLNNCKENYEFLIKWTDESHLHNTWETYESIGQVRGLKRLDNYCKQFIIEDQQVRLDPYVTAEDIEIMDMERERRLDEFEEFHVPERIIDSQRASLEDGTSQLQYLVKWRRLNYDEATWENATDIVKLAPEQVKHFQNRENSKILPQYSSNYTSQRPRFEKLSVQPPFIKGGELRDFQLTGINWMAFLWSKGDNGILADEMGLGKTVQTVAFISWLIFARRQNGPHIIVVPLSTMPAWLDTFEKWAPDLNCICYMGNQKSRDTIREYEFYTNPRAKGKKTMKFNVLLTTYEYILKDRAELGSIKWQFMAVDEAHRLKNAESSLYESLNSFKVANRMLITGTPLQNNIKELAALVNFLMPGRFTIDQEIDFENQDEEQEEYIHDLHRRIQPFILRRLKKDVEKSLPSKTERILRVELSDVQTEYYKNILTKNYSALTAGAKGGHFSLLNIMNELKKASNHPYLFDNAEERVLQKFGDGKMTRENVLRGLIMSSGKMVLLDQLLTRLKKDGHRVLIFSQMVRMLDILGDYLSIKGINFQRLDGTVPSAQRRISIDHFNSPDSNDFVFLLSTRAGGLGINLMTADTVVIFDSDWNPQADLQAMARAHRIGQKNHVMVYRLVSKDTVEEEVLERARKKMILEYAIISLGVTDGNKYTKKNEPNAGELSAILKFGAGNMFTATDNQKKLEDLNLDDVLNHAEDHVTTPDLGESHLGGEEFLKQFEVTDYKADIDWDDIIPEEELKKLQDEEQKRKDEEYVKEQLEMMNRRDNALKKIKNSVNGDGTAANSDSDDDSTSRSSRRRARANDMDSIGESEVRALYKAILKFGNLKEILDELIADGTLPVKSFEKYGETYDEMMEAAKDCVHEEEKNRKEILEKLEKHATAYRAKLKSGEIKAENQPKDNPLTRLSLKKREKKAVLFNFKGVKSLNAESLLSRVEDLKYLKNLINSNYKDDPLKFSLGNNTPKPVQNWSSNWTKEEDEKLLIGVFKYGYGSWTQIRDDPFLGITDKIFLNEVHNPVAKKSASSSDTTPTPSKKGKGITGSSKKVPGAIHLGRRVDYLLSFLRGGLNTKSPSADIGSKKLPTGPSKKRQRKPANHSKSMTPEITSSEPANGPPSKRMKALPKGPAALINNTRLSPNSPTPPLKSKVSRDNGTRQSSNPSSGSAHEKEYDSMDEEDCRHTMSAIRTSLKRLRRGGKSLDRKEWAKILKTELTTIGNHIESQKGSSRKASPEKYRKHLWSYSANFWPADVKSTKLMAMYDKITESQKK

Sequence of Protein translocase subunit SecA (Escherichia coli (strain K12)) (P10408 whole entry): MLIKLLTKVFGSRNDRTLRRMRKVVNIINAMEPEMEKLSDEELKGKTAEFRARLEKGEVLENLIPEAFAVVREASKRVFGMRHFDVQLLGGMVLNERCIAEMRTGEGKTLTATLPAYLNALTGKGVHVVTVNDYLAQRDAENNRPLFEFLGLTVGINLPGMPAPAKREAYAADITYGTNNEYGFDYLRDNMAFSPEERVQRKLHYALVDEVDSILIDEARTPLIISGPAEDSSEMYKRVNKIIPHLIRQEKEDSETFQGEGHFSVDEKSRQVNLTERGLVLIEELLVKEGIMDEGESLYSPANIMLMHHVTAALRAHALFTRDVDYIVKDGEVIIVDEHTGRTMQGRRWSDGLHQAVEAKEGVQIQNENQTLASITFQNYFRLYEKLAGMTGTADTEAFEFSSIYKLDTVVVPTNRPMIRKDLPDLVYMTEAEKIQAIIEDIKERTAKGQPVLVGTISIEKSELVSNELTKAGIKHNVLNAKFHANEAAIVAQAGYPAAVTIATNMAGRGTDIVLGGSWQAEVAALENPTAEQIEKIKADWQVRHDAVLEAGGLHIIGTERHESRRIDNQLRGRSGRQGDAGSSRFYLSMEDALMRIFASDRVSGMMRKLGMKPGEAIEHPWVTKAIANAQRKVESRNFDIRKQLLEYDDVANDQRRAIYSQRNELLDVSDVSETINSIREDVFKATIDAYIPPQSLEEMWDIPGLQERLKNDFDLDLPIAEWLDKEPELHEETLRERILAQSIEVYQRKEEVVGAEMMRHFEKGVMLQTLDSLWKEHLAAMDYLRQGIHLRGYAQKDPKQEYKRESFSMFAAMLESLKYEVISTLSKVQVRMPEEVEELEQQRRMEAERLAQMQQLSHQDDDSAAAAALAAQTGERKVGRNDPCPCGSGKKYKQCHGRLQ

SMILES | Percent Effect [1] [%] | Percent Effect [2] [%] | Percent Effect [3] [%] | Percent Effect [4] [%] | Percent Effect (Trypanosoma cruzi) [%] | Percent Effect [5] [%] | Percent Effect [6] [%] | Percent Effect (Homo sapiens) [%] | Percent Effect [7] [%] | Percent Effect [8] [%] | Percent Effect [9] [%]
CCc1ncc2c(n1)CN(Cc1nc(C)c(C)o1)CC2 | -3.48 | 2.74 | -53 | -5.63 | -1.76 | 6.82 | 9.94 | 10.1 | 5.38 | 10 | -5.18
COC(=O)c1sccc1S(=O)(=O)NCC1(O)CCOc2ccccc21 (configuration not stated) | -3.54 | 0 | 5.9 | -3.21 | -3.72 | 1.82 | 1.77 | 4.11 | 0 | 7.5 | -4.1
Cc1nc(COC[C@@H]2CC[C@H]3[C@H](CCN3S(C)(=O)=O)O2)cs1 | 1.19 | 8.11 | -0.571 | -10.8 | -6.94 | 7.96 | 23.4 | 8.05 | 6.49 | 10.3 | 0.52
CC(=O)Nc1nc(CN2CCOC(Cn3cc(C)cn3)C2)cs1 (configuration not stated) | -2.79 | 15.6 | 9.13 | -6.5 | 0.0979 | 0.21 | 19.5 | 2.79 | 3.81 | 21.2 | -20.4
c1coc(-c2noc(CN3CCC(c4ccn[nH]4)CC3)n2)c1 | -1.24 | 5.41 | -3.37 | 31.9 | 5.02 | 0 | 16.4 | 3.15 | -1.59 | 7.32 | -4.25
O=C(CCc1cc2n(n1)CCCN(Cc1ccccc1F)C2)NC1CC1 | -3.75 | 1.39 | 1.32 | 0.0735 | 6.71 | -2.21 | 10.2 | -26.8 | 2.1 | 5.13 | -4.12
CCc1nc(CN2CCCN(C(=O)C(C)n3ccnc3)CC2)cs1 (configuration not stated) | -2.92 | 5.2 | 3.99 | 3.63 | 3.75 | -5.69 | 21.1 | -7.97 | 5.83 | 9.76 | -4.4
Cc1noc(C)c1C1CCCN1C(=O)CN1CC2(CCNCC2)OC1=O (configuration not stated) | -6.39 | 0 | 4.75 | 9.41 | -1.35 | -3.81 | 6.9 | -4.21 | 3.7 | 0 | -4.34
CCCn1nc2c(cc1=O)CN(CCCN1CCCC1=O)CC2 | -3.62 | -2.7 | -101 | 1.97 | -2.55 | -1.6 | 29.6 | 17.5 | 4.43 | -1.24 | -3.69
Cn1ccnc1CN1CCN(Cc2ccccc2C#N)CC1 | -5.61 | 18.4 | -14.9 | 6.65 | 2.52 | -0.719 | 6.34 | 5.87 | 12.3 | 18.5 | -9.79
Cc1ccc(-c2nnc(CN3CCc4cnc(C)nc4C3)o2)cc1 | -4.56 | 0 | -17.5 | 15.5 | 11.2 | -13.9 | 10.4 | 15.6 | 18.8 | 30.5 | -10.7
CCN(Cc1nc2c(cnn2C)c(=O)[nH]1)c1cccc(F)c1 | -1.38 | 11.4 | 6.32 | 2.17 | -2.36 | -6.24 | 15.3 | 9.49 | 1.04 | 15.2 | -15.7
O=C(O)C1(Cc2cc(-c3ccc(F)cc3F)no2)CCOCC1 | -4.49 | 4.05 | 11 | -5.88 | -8.3 | -9.51 | 14.2 | 6.33 | -4.3 | -1.3 | -7.79
C=C(C)CN(Cc1cccc(O)c1)C1CCC(O)CC1 (configuration not stated) | -4.6 | 5.41 | -0.588 | 6.05 | -2.64 | -0.248 | 6.44 | -11.6 | 2.15 | 6.17 | -4.17
Cc1ccc(CC(=O)N2CCOC(c3nc(C)n[nH]3)C2)cn1 (configuration not stated) | -3.84 | 20.8 | -6.18 | 28.2 | 3.79 | 5.74 | 5.96 | -6.79 | 6.32 | 12.8 | -3.82
CCN(CC)C(CNS(=O)(=O)c1ccc(C(=O)NC)cc1)c1ccco1 (configuration not stated) | -3.83 | 5.41 | 3.15 | -5.57 | -5.47 | -1.67 | 18.5 | 13.1 | 9.9 | 6.1 | 7.75
Cc1noc([C@H]2C[C@@H]3CCN(C(=O)C4CCOCC4)C[C@H]3O2)n1 | -3.88 | 0 | 7.28 | 1.95 | -3.81 | 8.6 | 17 | -2.45 | 1.08 | 5.13 | 3.17
CCc1cnc(CN(C)C2CCN(CCc3ccccn3)C2)o1 (configuration not stated) | 3.36 | 9.72 | -16 | 1.45 | -3.21 | 3.97 | 25.6 | 0.763 | 10.5 | 5.13 | 107
CN(Cc1nc(N)c2ccccc2n1)C1CCCN(c2cccnn2)C1 (configuration not stated) | -4.12 | -5.2 | -10.2 | 5.86 | 7.49 | -1.07 | 13.3 | -0.131 | 9.71 | 14.6 | -9.67
Cc1cnn(C2CCCN(C(=O)c3ccnc(N(C)C)c3)C2)c1 (configuration not stated) | -0.378 | 19 | -4.04 | -2.57 | -1.54 | 0.645 | 10.3 | 19.4 | 1.04 | 5.06 | -31.1
CC(O)CN1CCN(C(=O)c2cnn(-c3ccc(Cl)cc3)c2)CC1 (configuration not stated) | -8.22 | 5.33 | -3.17 | 23.3 | 6.13 | 5.21 | 11 | 7.52 | 1.64 | 8.64 | -3.32
CCCS(=O)(=O)Nc1ccc2c(c1)OCC(C)(C)C(=O)N2C | -0.588 | 11 | -6.5 | 1.41 | -5.09 | -2.27 | 12.6 | 8.18 | 2.15 | 10 | -5.87
